Source: PubChem BioAssay AID1159580 (chemical genetic matrix, 2015)
Where “and” joins values, the source holds several entries; their conditions need not be identical. Identical values can stand only once. About 2,000 (36%) of roughly 5,500 compounds were called active. About 18% were inconclusive and are not listed. Cut-off read from the data, not from the text of the source: active = normalized growth mostly below about 0.91 (no sharp cut-off); inconclusive = no clear call, values can overlap the other calls; inactive = mostly above about 0.92. The list shows a part of the results.

Assay: chemical genetic growth profiling, strain panel (AID 1159580);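 note: tested at 20 µM; growth read once vehicle control cultures reached saturation at 30 °C; 1 = growth at the plate median or of vehicle wells; lower values mean less growth of the strain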
Conditions: S. cerevisiae deletion strains, growth OD

For `CC(=O)[C@H]1CCC2C3CCC4=CC(=O)CC[C@]4(C)C3CC[C@@]21C` (some centres not stated), the normalized growth (locus YAL013W, strain DEP1, stronger effect = lower value) was 0.963 (inactive), the normalized growth (locus YAL021C, strain ccr4, stronger effect = lower value) was 0.901 (active) and the normalized growth (locus YAL026C, strain drs2, stronger effect = lower value) was 0.936 (inactive). The normalized growth (locus YAL030W, strain snc1, stronger effect = lower value) was 0.975 (inactive), the normalized growth (locus YBL061C, strain skt5, stronger effect = lower value) was 0.968 (inactive) and the normalized growth (locus YBR009C, strain hhf1, stronger effect = lower value) was 0.909 (inactive). The normalized growth (locus YBR021W, strain FUR4, stronger effect = lower value) was 0.93 (inactive), the normalized growth (locus YBR023C, strain chs3, stronger effect = lower value) was 0.957 (inactive) and the normalized growth (locus YBR171W, strain sec66, stronger effect = lower value) was 0.933 (inactive). For the same compound, the normalized growth (locus YBR229C, strain ROT2, stronger effect = lower value) was 0.981 (inactive), the normalized growth (locus YBR231C, strain swc5, stronger effect = lower value) was 0.951 (inactive) and the normalized growth (locus YBR279W, strain paf1, stronger effect = lower value) was 0.994 (inactive). The normalized growth (locus YCL011C, strain gbp2, stronger effect = lower value) was 0.971 (inactive), the normalized growth (locus YCL016C, strain dcc1, stronger effect = lower value) was 0.963 (inactive) and the normalized growth (locus YCL029C, strain bik1, stronger effect = lower value) was 0.735 (active). For the same compound, the normalized growth (locus YCL061C, strain MRC1, stronger effect = lower value) was 0.955 (inactive), the normalized growth (locus YCL069W, strain vba3, stronger effect = lower value) was 0.976 (inactive) and the normalized growth (locus YCR088W, strain abp1, stronger effect = lower value) was 0.99 (inactive). For the same compound, the normalized growth (locus YDL005C, strain med2, stronger effect = lower value) was 0.987 (inactive), the normalized growth (locus YDL035C, strain GPR1, stronger effect = lower value) was 0.936 (inactive) and the normalized growth (locus YDL040C, strain nat1, stronger effect = lower value) was 0.981 (inactive). For the same compound, the normalized growth (locus YDL074C, strain BRE1, stronger effect = lower value) was 0.862 (inactive), the normalized growth (locus YDL101C, strain DUN1, stronger effect = lower value) was 0.977 (inactive) and the normalized growth (locus YDL134C, strain PPH21, stronger effect = lower value) was 0.962 (inactive). For the same compound, the normalized growth (locus YDL185W, strain tfp1, stronger effect = lower value) was 0.923 (inactive), the normalized growth (locus YDL192W, strain arf1, stronger effect = lower value) was 0.719 (active) and the normalized growth (locus YDR001C, strain nth1, stronger effect = lower value) was 0.98 (inactive). The normalized growth (locus YDR069C, strain doa4, stronger effect = lower value) was 0.963 (inactive), the normalized growth (locus YDR101C, strain arx1, stronger effect = lower value) was 0.908 (active) and the normalized growth (locus YDR137W, strain rgp1, stronger effect = lower value) was 0.49 (active). For the same compound, the normalized growth (locus YDR150W, strain NUM1, stronger effect = lower value) was 0.983 (inactive), the normalized growth (locus YDR159W, strain sac3, stronger effect = lower value) was 0.879 (inactive) and the normalized growth (locus YDR162C, strain NBP2, stronger effect = lower value) was 0.583 (active). The normalized growth (locus YDR195W, strain ref2) was 1.29 [resistant] (active), the normalized growth (locus YDR297W, strain sur2, stronger effect = lower value) was 0.972 (inactive) and the normalized growth (locus YDR318W, strain mcm21, stronger effect = lower value) was 0.671 (active). For the same compound, the normalized growth (locus YDR334W, strain swr1, stronger effect = lower value) was 0.985 (inactive), the normalized growth (locus YDR335W, strain msn5, stronger effect = lower value) was 0.948 (inactive) and the normalized growth (locus YDR388W, stronger effect = lower value) was 0.854 (active). For the same compound, the normalized growth (locus YDR392W, strain spt3, stronger effect = lower value) was 0.247 (active), the normalized growth (locus YDR502C, strain sam2, stronger effect = lower value) was 0.77 (active) and the normalized growth (locus YEL003W, strain gim4, stronger effect = lower value) was 0.931 (inactive). The normalized growth (locus YEL037C, strain rad23, stronger effect = lower value) was 0.974 (inactive), the normalized growth (locus YEL061C, strain CIN8 (second series), stronger effect = lower value) was 0.972 (inactive) and the normalized growth (locus YEL061C, strain CIN8, stronger effect = lower value) was 0.971 (inactive). For the same compound, the normalized growth (locus YER015W, strain faa2, stronger effect = lower value) was 0.969 (inactive), the normalized growth (locus YER016W, strain bim1, stronger effect = lower value) was 0.953 (inactive) and the normalized growth (locus YER110C, stronger effect = lower value) was 0.916 (inactive). The normalized growth (locus YER111C, strain swi4, stronger effect = lower value) was 0.954 (inactive), the normalized growth (locus YER155C, strain BEM2 (second series), stronger effect = lower value) was 0.555 (active) and the normalized growth (locus YER155C, strain BEM2, stronger effect = lower value) was 0.991 (inactive). The normalized growth (locus YER167W, strain BCK2, stronger effect = lower value) was 0.93 (inactive), the normalized growth (locus YFR010W, strain ubp6, stronger effect = lower value) was 0.994 (inactive) and the normalized growth (locus YGL078C, strain dbp3, stronger effect = lower value) was 0.961 (inactive). The normalized growth (locus YGL086W, strain mad1, stronger effect = lower value) was 0.743 (active), the normalized growth (locus YGL167C, strain pmr1, stronger effect = lower value) was 0.94 (inactive) and the normalized growth (locus YGL173C, strain kem1, stronger effect = lower value) was 0.91 (inactive). For the same compound, the normalized growth (locus YGL227W, strain vid30, stronger effect = lower value) was 0.999 (inactive), the normalized growth (locus YGL240W, strain doc1, stronger effect = lower value) was 0.906 (inactive) and the normalized growth (locus YGL248W, strain PDE1, stronger effect = lower value) was 0.968 (inactive). The normalized growth (locus YGL253W, strain hxk2, stronger effect = lower value) was 0.879 (active), the normalized growth (locus YGR078C, strain PAC10, stronger effect = lower value) was 0.898 (inactive) and the normalized growth (locus YGR135W, strain pre9, stronger effect = lower value) was 0.731 (active). For the same compound, the normalized growth (locus YGR229C, strain SMI1, stronger effect = lower value) was 1.02 (inactive), the normalized growth (locus YGR252W, strain gcn5, stronger effect = lower value) was 0.924 (inactive) and the normalized growth (locus YHR013C, strain ard1, stronger effect = lower value) was 1.06 (inactive). The normalized growth (locus YHR027C, strain rpn1, stronger effect = lower value) was 0.97 (inactive), the normalized growth (locus YHR030C, strain SLT2, stronger effect = lower value) was 0.925 (inactive) and 0.973 (inactive) and the normalized growth (locus YHR079C, strain IRE1 (second series), stronger effect = lower value) was 0.85 (active). The normalized growth (locus YHR079C, strain IRE1, stronger effect = lower value) was 0.984 (inactive), the normalized growth (locus YHR094C, strain hxt1, stronger effect = lower value) was 0.907 (active) and the normalized growth (locus YHR129C, strain ARP1, stronger effect = lower value) was 0.973 (inactive). The normalized growth (locus YHR142W, strain chs7, stronger effect = lower value) was 0.85 (active), the normalized growth (locus YHR200W, strain rpn10, stronger effect = lower value) was 0.884 (active) and the normalized growth (locus YIL066C, strain RNR3, stronger effect = lower value) was 0.902 (inactive). The normalized growth (locus YIL073C, strain SPO22, stronger effect = lower value) was 0.893 (inactive), the normalized growth (locus YIL125W, strain kgd1, stronger effect = lower value) was 0.958 (inactive) and the normalized growth (locus YIR030C, strain dcg1, stronger effect = lower value) was 0.922 (active). For the same compound, the normalized growth (locus YJL092W, strain hpr5, stronger effect = lower value) was 0.969 (inactive), the normalized growth (locus YJL095W, strain BCK1 (second series), stronger effect = lower value) was 0.869 (active) and the normalized growth (locus YJL095W, strain BCK1, stronger effect = lower value) was 0.777 (active) and 0.981 (inactive). The normalized growth (locus YJL115W, strain asf1, stronger effect = lower value) was 0.98 (inactive), the normalized growth (locus YJL129C, strain trk1, stronger effect = lower value) was 0.865 (active) and the normalized growth (locus YJL134W, strain LCB3, stronger effect = lower value) was 0.98 (inactive). For the same compound, the normalized growth (locus YJL154C, strain vps35, stronger effect = lower value) was 0.986 (inactive), the normalized growth (locus YJL164C, strain tpk1, stronger effect = lower value) was 0.929 (inactive) and the normalized growth (locus YJL166W, strain qcr8, stronger effect = lower value) was 0.916 (inactive). The normalized growth (locus YJL168C, strain set2, stronger effect = lower value) was 0.934 (inactive), the normalized growth (locus YJL187C, strain SWE1 (second series), stronger effect = lower value) was 0.96 (inactive) and the normalized growth (locus YJL187C, strain SWE1, stronger effect = lower value) was 0.969 (inactive). The normalized growth (locus YJR043C, strain POL32, stronger effect = lower value) was 0.986 (inactive) and the normalized growth (locus YJR066W, strain TOR1, stronger effect = lower value) was 0.93 (inactive).
